About 83,000 compounds went through this panel and 20% of them were active in at least one assay; those are over-represented in the sample as a whole.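 A percent growth of 40 corresponds to 60% growth inhibition; 0 means no net growth; -100 means all cells died. Active threshold: below 10.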 Calls of active or inactive are those of the source.

The subject of this experiment is MOLT-4 leukemia. In words: NCI-60 one-dose screen, 48 h (100 = growth as untreated, 0 = no growth, -100 = all killed). The settings on record: 10 µM unless noted.
In the case of `Cc1ccc(S(=O)(=O)c2nc(S(=O)(=O)c3ccc(C)cc3)c(Cl)s2)cc1`, the growth was 16.6% (inactive).

Take `CCCCSc1nc(Nc2ccc(C(C)=O)cc2)c(C#N)c(-c2ccc(OC)cc2)n1`: the growth is 88% (inactive).

On to `CCOC(=O)C1=C(N)N(c2ccccc2)C2=C(C(=O)CC(C)(C)C2)C1c1ccc([N+](=O)[O-])cc1` (stereo not drawn), for which the growth was 78.3% (inactive).

Turning to `Cc1cccc(Nc2nc3ccccc3nc2/C=C/c2ccc(F)cc2)c1`, the growth was 80.9% (inactive).

Turning to `Cc1cccc(NC(=O)CN2CCN(c3ncnc4c3cnn4-c3ccccc3)CC2)c1`, the growth was 75% (inactive).

Regarding `Cn1cc(-c2cc3nc(-c4c[nH]c5ccc(Br)cc45)cc(N)n3n2)c2ccccc21`, the growth was -33.8% (active).

As for `C#CCOc1ccc(/C=N/Nc2nc(-c3cc4cc(OC)ccc4oc3=O)cs2)cc1OC`, the growth is 63.9% (inactive).

For `CC1(C)CC[C@]2(C(=O)O)CC[C@]3(C)C(=CCC4[C@@]5(C)C[C@@H](O)[C@@H]6OC(c7ccc(F)cc7)OC[C@@]6(C)C5CC[C@]43C)C2C1` (stereo partly drawn), the growth was 8.69% (active).

Take `O=C(NN1C(=O)/C(=C/C=C/c2ccc([N+](=O)[O-])o2)SC1=S)c1cccc(O)c1`: the growth is 2.92% (active).

`Cc1ccc(C(=O)NN2C(=O)/C(=C/C=C/c3ccc([N+](=O)[O-])o3)SC2=S)cc1`: the growth is 9.73% (active).

Take `N/C(=N\c1nc2ccccc2s1)NC(=O)Nc1c(Cl)cccc1Cl`: the growth was 30% (inactive).

On to `O=C(CN1C(=O)/C(=C/c2ccccc2Cl)SC1=S)N1CCOCC1`, for which the growth was 85.9% (inactive).

For the molecule `CN(C)c1nc(NCCNS(=O)(=O)c2ccc(C3=Nc4c(N)nc(N)nc4NC(c4ccc(C(F)(F)F)cc4)C3)cc2)nc(Nc2ccc(F)cc2)n1` (stereo not drawn), the growth is 9.04% (active).

For the molecule `O=C(CSc1nc2ccccc2c(=O)[nH]1)NCCN1CCCCC1`, the growth is 103% (inactive).

Consider `Cn1cc(-c2nnc(N)nc2-c2c[nH]c3ccc(Br)cc23)c2cc(Br)cnc21`, for which the growth is 11.7% (inactive).

As for `O=C(O)Cn1c(O)c(/C=C2/C=c3cc4c(cc3=NC2=O)OCCO4)sc1=S`, the growth was 105% (inactive).

As for `N/C(=N\c1nc2ccccc2s1)NC(=O)Nc1ccc(Cl)cc1Cl`, the growth was 6.86% (active).

With `Cc1ccc(-c2nc(C#N)c(S(=O)(=O)N3CCN(S(=O)(=O)c4ccccc4)CC3)o2)cc1`, the growth is -20.5% (active).

As for `COc1cccc(-c2nc(Nc3ccc(S(N)(=O)=O)cc3)c3ccccc3n2)c1`, the growth is 16.8% (inactive).

With `COc1ccc(/C=C/c2nc3ccccc3n3c(-c4ccc(Cl)cc4)nnc23)cc1`, the growth is 72.6% (inactive).

On to `CNS(=O)(=O)c1ccc(Nc2ccc(C(F)(F)F)cc2)c(-c2cn(C)cn2)c1`, for which the growth is 37.1% (inactive).

Consider `CCS(=O)(=O)N1CCCC(C(=O)Nc2nc3ccc(NC(=O)c4ccc(F)c(OC)c4F)cc3s2)C1` (stereo not drawn), for which the growth is 9.19% (active).

In the case of `C#CCOc1cc(N(CC)CC)ccc1C(C(=O)NC(C)(C)C)N(C(=O)C1CCc2cc(F)ccc2O1)c1cc(C)cc(C)c1` (stereo not drawn), the growth is 16% (inactive).

`C#CCOc1ccc(/C=N/Nc2nc(-c3ccc(Cl)cc3)cs2)cc1OC`: the growth is 21.7% (inactive).

Take `O=C(COc1ccc2c(c1)CCCC(=O)N2)NCc1ccccc1`: the growth is 80.6% (inactive).

In the case of `CN(C)c1nc(NCCNS(=O)(=O)c2ccc(C3=Nc4c(N)nc(N)nc4NC(c4ccccc4)C3)cc2)nc(Nc2ccc(F)cc2)n1` (stereo not drawn), the growth was 2.62% (active).

On to `CC1(C)CC[C@]2(C(=O)O)CC[C@]3(C)C(=CCC4[C@@]5(C)C[C@@H](O)[C@@H]6OC(c7ccccc7F)OC[C@@]6(C)C5CC[C@]43C)C2C1` (stereo partly drawn), for which the growth was 2.87% (active).

Take `Cc1cccc(-c2nc(Nc3ccc(C)c(S(N)(=O)=O)c3)c3ccccc3n2)c1`: the growth was 16.8% (inactive).

Consider `COC(=O)C[C@](O)(CCCC(C)(C)O)C(=O)O[C@H]1C(OC)=C[C@@]23CCCN2CCc2cc4c(cc2[C@@H]13)OCO4`, for which the growth is -6.36% (active).

On to `Cn1cc(-c2cc(N)n3nc(-c4cn(C)c5ccccc45)cc3n2)c2cc(Cl)ccc21`, for which the growth is -6.02% (active).

Take `CC1(C)CC[C@]2(C(=O)O)CC[C@]3(C)C(=CCC4[C@@]5(C)C[C@@H](O)[C@@H]6OC(c7ccco7)OC[C@@]6(C)C5CC[C@]43C)C2C1` (stereo partly drawn): the growth was 21% (inactive).

As to `Cn1cc(-c2cc3nc(-c4c[nH]c5ccc(Cl)cc45)cc(N)n3n2)c2ccccc21`, the growth is -36.1% (active).

For `COc1ccc(Cc2nn(CC(=O)N/N=C/c3ccc(F)cc3)c(=O)c3c(C)noc23)cc1`, the growth is 92.6% (inactive).

`COc1cc2nc(SCc3ccccc3)n(-c3ccc(Cl)cc3)c(=O)c2cc1OC`: the growth is 43.1% (inactive).

`Cc1cccc(-c2nc(Nc3cccc(S(N)(=O)=O)c3)c3ccccc3n2)c1`: the growth was 27.6% (inactive).

With `COc1ccc2[nH]cc(-c3nnc(N)nc3-c3cn(C)c4ncc(Br)cc34)c2c1`, the growth is 56.6% (inactive).

In the case of `CCN(CC)c1ccc(/C=N/Nc2nc(-c3ccc(C)cc3)cs2)c(O)c1`, the growth was 80% (inactive).

Take `N/C(=N\c1nc2ccccc2s1)NC(=O)Nc1ccccc1Br`: the growth was 21.5% (inactive).

Values taken from PubChem BioAssay (NCI).
